Measurements as given in PubChem BioAssay (Tox21).
“And” between values parts separate entries of the source, which are not always exact repeats. Equal entries are not always repeated. Results filed as inconclusive are left out. The source made the active and inactive calls. Unless noted, calls come from the whole dose curve; as a rule, active = well fitted curve in the direction sought with a large enough effect in the repeat runs; inconclusive = weak or mixed curves; inactive = no such curve, though single readings can be large; an effect the other way counts as inactive or inconclusive.

Legend:
[1] = qHTS assay to identify small molecule antagonists of the peroxisome proliferator-activated receptor delta (PPARd) signaling pathway - cell viability counter screen (AID 743213); note: nearly all actives have a fitted effect of over 50% in size
In short: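 CellTiter-Glo was added to PPARd-bla HEK293H wells following 17 h compound treatment in the presence of 300 nM L165041. Luminescence was recorded after 30 min at room temperature.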

[2] = biological target: Peroxisome proliferator-activated receptor delta (Homo sapiens) (UniProt Q03181); assay: qHTS assay to identify small molecule antagonists of the peroxisome proliferator-activated receptor delta (PPARd) signaling pathway (AID 743215; active = well fitted inhibition curve with a large enough effect in the signal ratio in the repeat runs, not every such curve was filed as active; the % refers to the signal ratio;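 note: cells stimulated with agonist L165041 at 300 nM final during compound exposure; series mostly up to about 62 µM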)
Peroxisome proliferator-activated receptor delta (Homo sapiens), sequence (Q03181 whole entry, looked up): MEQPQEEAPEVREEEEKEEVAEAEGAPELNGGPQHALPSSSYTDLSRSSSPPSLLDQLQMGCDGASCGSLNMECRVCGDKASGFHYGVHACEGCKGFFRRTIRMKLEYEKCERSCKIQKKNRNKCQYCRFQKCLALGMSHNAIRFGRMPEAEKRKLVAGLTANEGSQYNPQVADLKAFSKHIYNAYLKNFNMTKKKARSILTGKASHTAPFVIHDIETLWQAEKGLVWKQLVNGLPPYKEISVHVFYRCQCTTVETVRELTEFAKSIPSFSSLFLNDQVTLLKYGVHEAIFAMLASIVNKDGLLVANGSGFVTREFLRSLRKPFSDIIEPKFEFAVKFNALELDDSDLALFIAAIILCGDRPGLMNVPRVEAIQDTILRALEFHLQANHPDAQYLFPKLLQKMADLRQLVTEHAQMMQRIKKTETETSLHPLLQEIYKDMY
In short: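 Plated HEK293H PPARd-bla cells rested 5 h at 37 C and 5% CO2. Compound, then agonist L165041 at 300 nM final, was added; 17 h at 37 C followed. Substrate loading, 2 h room temperature, fluorescence measured.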

[3] = qHTS assay to identify small molecule agonists of the farnesoid-X-receptor (FXR) signaling pathway - cell viability counter screen (AID 743218); note: nearly all actives have a fitted effect of over 45% in size
In short: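 Viability of FXR-bla HEK 293T cells is measured by ATP-based CellTiter-Glo luminescence following 16 h compound treatment at 37 C and a prior 2 h room-temperature beta-lactamase substrate step.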

[4] = qHTS assay to identify small molecule antagonists of the farnesoid-X-receptor (FXR) signaling pathway - cell viability counter screen (AID 743221; active = well fitted cell-killing curve with a large enough effect in the repeat runs, not every such curve was filed as active; note: nearly all actives have a fitted effect of over 50% in size)
In short: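 Cytotoxicity is taken from ATP luminescence (CellTiter-Glo, 30 min, room temperature) in FXR-bla HEK 293T cells previously incubated 16 h at 37 C with compound and chenodeoxycholic acid at 50 uM final.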

[5] = qHTS assay to identify small molecule agonists of the vitamin D receptor (VDR) signaling pathway - cell viability counter screen (AID 743224); note: series mostly up to about 63 µM; nearly all actives have a fitted effect of over 50% in size
In short: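 Compounds were pin-transferred onto VDR-bla cells plated 4 h earlier; following 16 h incubation at 37C, cell viability was quantified by CellTiter-Glo luminescence after 30 min at room temperature.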

[6] = qHTS assay to identify small molecule antagonists of the vitamin D receptor (VDR) signaling pathway - cell viability counter screen (AID 743225); note: nearly all actives have a fitted effect of over 50% in size
In short: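 Same-well multiplex: following 16 h treatment of HEK 293T cells carrying a UAS-driven beta-lactamase reporter with compound and agonist (3 nM final), and a 2 h FRET substrate step, CellTiter-Glo was added and luminescence read after 30 min.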

[7] = biological target: Vitamin D3 receptor (Homo sapiens) (UniProt P11473); assay: qHTS assay to identify small molecule agonists of the vitamin D receptor (VDR) signaling pathway (AID 743222; calls by dose curve)
Vitamin D3 receptor (Homo sapiens), sequence (P11473 whole entry, looked up): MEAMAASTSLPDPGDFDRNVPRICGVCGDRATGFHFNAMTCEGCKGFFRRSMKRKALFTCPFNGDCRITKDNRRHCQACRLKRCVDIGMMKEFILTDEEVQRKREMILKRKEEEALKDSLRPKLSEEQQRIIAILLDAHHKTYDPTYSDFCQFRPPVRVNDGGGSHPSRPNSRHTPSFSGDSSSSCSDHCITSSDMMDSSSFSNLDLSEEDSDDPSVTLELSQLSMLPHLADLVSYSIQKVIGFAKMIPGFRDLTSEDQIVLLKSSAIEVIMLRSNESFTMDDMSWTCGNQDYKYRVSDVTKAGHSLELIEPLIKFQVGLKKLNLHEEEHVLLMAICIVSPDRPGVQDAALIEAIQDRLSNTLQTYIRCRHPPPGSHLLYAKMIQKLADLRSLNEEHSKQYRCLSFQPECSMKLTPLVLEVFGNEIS
In short: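 Fluorescence from cleaved LiveBLAzer B/G FRET substrate served as readout. VDR-bla cells had been treated 16 h at 37C with test compounds in DMSO, following a 4 h settling period, and substrate was loaded for 2 h at RT.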

[8] = biological target: Vitamin D3 receptor (Homo sapiens) (UniProt P11473); assay: qHTS assay to identify small molecule antagonists of the vitamin D receptor (VDR) signaling pathway (AID 743223; active = well fitted inhibition curve with a large enough effect in the signal ratio in the repeat runs, not every such curve was filed as active; the % refers to the signal ratio)
In short: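 Quantitative HTS in VDR-bla reporter cells stimulated with 1alpha,25-dihydroxyvitamin D3, 3 nM final. Compound exposure 16 h, 37C, 5% CO2. Read-out: beta-lactamase FRET substrate fluorescence, 2 h RT.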

[9] = biological target: Bile acid receptor (Homo sapiens) (UniProt Q96RI1); assay: qHTS assay to identify small molecule antagonists of the farnesoid-X-receptor (FXR) signaling pathway (AID 743217; active = well fitted inhibition curve with a large enough effect in the signal ratio in the repeat runs, not every such curve was filed as active; the % refers to the signal ratio; note: potency is the fitted concentration of half-maximal effect)
Bile acid receptor (Homo sapiens), sequence (Q96RI1 whole entry, looked up): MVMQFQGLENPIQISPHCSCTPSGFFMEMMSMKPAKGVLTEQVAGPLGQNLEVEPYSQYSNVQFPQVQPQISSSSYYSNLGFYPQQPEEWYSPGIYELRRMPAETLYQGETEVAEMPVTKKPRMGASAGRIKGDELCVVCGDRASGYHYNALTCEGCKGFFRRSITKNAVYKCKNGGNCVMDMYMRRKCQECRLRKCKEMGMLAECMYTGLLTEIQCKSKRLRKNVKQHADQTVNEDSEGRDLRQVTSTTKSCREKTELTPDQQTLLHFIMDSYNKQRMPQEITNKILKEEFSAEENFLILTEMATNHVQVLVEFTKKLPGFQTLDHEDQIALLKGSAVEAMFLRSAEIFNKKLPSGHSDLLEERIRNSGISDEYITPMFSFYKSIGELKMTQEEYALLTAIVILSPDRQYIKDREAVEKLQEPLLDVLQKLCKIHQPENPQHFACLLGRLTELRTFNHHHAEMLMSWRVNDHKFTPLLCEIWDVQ
In short: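 Screen of the Tox21 10K library in quantitative HTS format using FXR-UAS-bla HEK 293T reporter cells. Agonist chenodeoxycholic acid, 50 uM final, added with compounds; 16 h incubation at 37 °C; beta-lactamase FRET fluorescence measured.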

[10] = biological target: Bile acid receptor (Homo sapiens) (UniProt Q96RI1); assay: qHTS assay to identify small molecule agonists of the farnesoid-X-receptor (FXR) signaling pathway (AID 743220; active = well fitted activation curve with a large enough effect in the signal ratio in the repeat runs, not every such curve was filed as active; the % refers to the signal ratio)
In short: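 FXR-UAS-bla HEK 293T cells carrying a UAS-driven beta-lactamase reporter were plated for 5 h at 37C/5% CO2, then exposed to DMSO-dissolved Tox21 10K compounds for 16 h at 37C. A LiveBLAzer B/G FRET substrate was loaded for 2 h at room temperature before fluorescence reading.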

Measured: Potency

C#C[C@]1(O)CC[C@H]2[C@@H]3CCc4cc(O)ccc4[C@H]3CC[C@@]21C
inactive: [1] | [2] | [3] | [4] | [5] | [6]

C[C@]12C=CC(=O)C=C1CC[C@@H]1[C@@H]2C(=O)C[C@@]2(C)[C@H]1CC[C@]2(O)C(=O)CO
inactive: [1] | [3] | [4] | [7] | [8] | [5] | [6]

C[C@]12CC[C@@H]3c4ccc(O)cc4CC[C@H]3[C@@H]1CCC2=O
inactive: [1] | [9] | [3] | [10] | [4] | [5] | [6]

CCOCCO
inactive: [1] | [9] | [3] | [10] | [4] | [7] | [8] | [5] | [6]

CC(C)(C)NCC(O)c1ccc(O)c(CO)c1 (stereo not drawn)
inactive: [1] | [2] | [3] | [4] | [5] | [6]

Cc1cccc(Nc2cc(Cl)nc(SCC(=O)O)n2)c1C
inactive: [1] | [3] | [4] | [7] | [8] | [5] | [6]

CN(C)C=O
inactive: [1] | [9] | [3] | [10] | [4] | [5] | [6]

C=C(C)C(N)=O
inactive: [1] | [3] | [4] | [7] | [8] | [5] | [6]

Nc1cccc(N)c1
inactive: [1] | [9] | [3] | [10] | [4] | [7] | [8] | [5] | [6]

NC(N)=NC(N)=NCCc1ccccc1
inactive: [1] | [2] | [3] | [4] | [5] | [6]

CCc1cc(C(N)=S)ccn1
inactive: [1] | [3] | [4] | [7] | [8] | [5] | [6]

CC(=O)/C=C/C1=C(C)CCCC1(C)C
inactive: [1] | [9] | [3] | [10] | [4] | [7] | [8] | [5] | [6]

C[C@]12CC[C@@H]3c4ccc(O)cc4C[C@@H](CCCCCCCCCS(=O)CCCC(F)(F)C(F)(F)F)[C@H]3[C@@H]1CC[C@@H]2O (stereo partly drawn)
inactive: [2] | [3] | [10] | [4] | [7] | [8] | [5] | [6]

O=c1c(-c2ccc(O)cc2)coc2cc(O)cc(O)c12
inactive: [1] | [3] | [10] | [4] | [7] | [8] | [5] | [6]
active: [9] 38.9 µM and 26.6 µM

CC(C)=CCC/C(C)=C/CO
inactive: [1] | [9] | [3] | [10] | [4] | [7] | [8] | [5] | [6]
